Laboratory results taken from ChEMBL document CHEMBL3988442, “University of Dundee, Small-Polar-MMV Screening Library” (2021).

Assays:
[1] = molecular target: T1, Aspartate--tRNA(Asp/Asn) ligase (Mycobacterium tuberculosis (strain ATCC 25618 / H37Rv)) (UniProt P9WFW3); assay: Assay for Asp RNA synthetase-1 from Mycobacterium tuberculosis; type: functional; design: scale not given: direction of the effect not stated beside the values; conditions: 30 µM; also: in the data most compounds retested in dose-response had high values
T1 sequence (whole entry): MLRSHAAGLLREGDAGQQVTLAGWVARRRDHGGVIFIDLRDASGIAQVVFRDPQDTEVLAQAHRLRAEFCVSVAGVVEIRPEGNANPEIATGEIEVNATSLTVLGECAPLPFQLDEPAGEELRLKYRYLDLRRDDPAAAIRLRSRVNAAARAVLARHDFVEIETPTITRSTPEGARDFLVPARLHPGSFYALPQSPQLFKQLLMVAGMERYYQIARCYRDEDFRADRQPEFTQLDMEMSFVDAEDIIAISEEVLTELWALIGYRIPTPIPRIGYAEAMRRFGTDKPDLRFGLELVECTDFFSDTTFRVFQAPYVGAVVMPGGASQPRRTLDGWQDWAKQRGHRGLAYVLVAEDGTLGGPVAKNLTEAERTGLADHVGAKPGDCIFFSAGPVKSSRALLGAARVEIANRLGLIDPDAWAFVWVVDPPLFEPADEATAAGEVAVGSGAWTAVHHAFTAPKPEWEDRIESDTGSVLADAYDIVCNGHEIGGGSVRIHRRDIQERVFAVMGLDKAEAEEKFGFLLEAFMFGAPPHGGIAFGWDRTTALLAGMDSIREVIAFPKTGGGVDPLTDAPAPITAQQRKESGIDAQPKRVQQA

[2] = molecular target: Shiga toxin 2 (Escherichia coli O157:H7) (UniProt P09385+P09386); assay: E. coli 0.157:H7 Shiga Toxin SOP - stx2 screening assay; type: functional; design: scale not given: direction of the effect not stated beside the values; conditions: 30 µM

O=C(NC1(c2cccc(F)c2)CCOCC1)c1cc[nH]n1
Percent Effect [1]: 3.45%
Percent Effect [2]: -26.7%

CNC(=O)NC(=O)Cn1cc(-c2ccccc2)cn1
Percent Effect [1]: -2.46%
Percent Effect [2]: 5.7%

O=C1CN(Cc2nnc(-c3ccc(Br)cc3)o2)CCN1
Percent Effect [1]: -0.167%
Percent Effect [2]: -95.1%

Cc1nc(CN2CCN(C(=O)c3cc(C4CC4)on3)CC2)cs1
Percent Effect [1]: -5.68%
Percent Effect [2]: 24.9%

CC(C)NC(=O)N1CCc2ncc(CN3CCOCC3)n2CC1
Percent Effect [1]: 3.1%
Percent Effect [2]: 0.463%

CCc1ccc(C(=O)NC2CCN(c3cnn(C)c3)C2=O)o1 (centres undefined)
Percent Effect [1]: 3.57%
Percent Effect [2]: -7.19%

CCCN(C(=O)COC)c1nc2c(s1)CCc1c-2cnn1C
Percent Effect [1]: -1.78%
Percent Effect [2]: -37.9%

Cc1ccc(NC(=O)Nc2cnc(N3CCN(C)CC3)nc2)c(Cl)c1
Percent Effect [1]: -3.19%
Percent Effect [2]: -20.4%

COC(=O)C(C)(C)NC(=O)C1CC(=O)N(C)C1 (centres undefined)
Percent Effect [1]: -1.62%
Percent Effect [2]: -22.5%

O=C1NCCN1C1CCN(Cc2ccccn2)CC1
Percent Effect [1]: -1.42%
Percent Effect [2]: -6.38%

CN(Cc1ccsc1)C(=O)CN1CCOC(Cn2cccn2)C1 (centres undefined)
Percent Effect [1]: 0.463%
Percent Effect [2]: -18.6%

Cc1ccc(Cl)cc1N1CCC(CNC(=O)CCn2ccnn2)C1 (centres undefined)
Percent Effect [1]: 2.9%
Percent Effect [2]: -49.4%

Cc1nccn1C1CCCN(C(=O)c2ccc3c(c2)NC(=O)CO3)C1 (centres undefined)
Percent Effect [1]: -2.02%
Percent Effect [2]: 24.5%

OCCn1cc(CN2CCN(CCOc3ccccc3F)CC2)cn1
Percent Effect [1]: -0.699%
Percent Effect [2]: 24.4%

Cc1nc[nH]c1-c1nc2cc(S(=O)(=O)N3CCCC3)ccc2n1C
Percent Effect [1]: 1.21%
Percent Effect [2]: 0.151%

COc1cccc(S(=O)(=O)NC2CNC(=O)C2)c1 (centres undefined)
Percent Effect [1]: -3.48%
Percent Effect [2]: 3.09%

CC(NC(=O)NCCCN1CCCCCC1)c1nncn1C (centres undefined)
Percent Effect [1]: 2.07%
Percent Effect [2]: -17.6%

NCc1cn(-c2ccccc2C(=O)NCc2cccc(Cl)c2)cn1
Percent Effect [1]: -0.574%
Percent Effect [2]: 40.7%

COCCc1noc(CN2CCc3nn(C(C)C)c(=O)cc3C2)n1
Percent Effect [1]: -0.0281%
Percent Effect [2]: 19.6%

Cc1nn(C)c(C)c1C1CCCN1C(=O)CCNc1ncccn1 (centres undefined)
Percent Effect [1]: 6.63%
Percent Effect [2]: 13.4%

COc1ccc(CC(=O)N2CCc3nnc(N(C)C)cc3C2)cc1F
Percent Effect [1]: 2.43%
Percent Effect [2]: -57.1%

CCN(CC1CCOC1)C(=O)c1ccccc1NS(=O)(=O)CC (centres undefined)
Percent Effect [1]: -4.47%
Percent Effect [2]: 33.3%

Cc1cc(C(=O)NCc2ccc(N3CCCC(C(N)=O)C3)cc2)[nH]n1 (centres undefined)
Percent Effect [1]: -3.98%
Percent Effect [2]: -16.8%

COc1ccc(NC(=O)c2ccc[nH]2)c(N2CCN(C(C)=O)CC2)n1
Percent Effect [1]: 1.11%
Percent Effect [2]: 0.954%

O=C1C(NS(=O)(=O)c2cc(F)cc(F)c2)CCN1Cc1ccccc1 (centres undefined)
Percent Effect [1]: -5.71%
Percent Effect [2]: 3.9%

c1cnn(CC2CN(c3ncnc4ccsc34)CCO2)c1 (centres undefined)
Percent Effect [1]: 1.65%
Percent Effect [2]: -10.2%

CC(=O)N1CCC2(CC1)C(=O)N(CC1CC1)c1ccccc12
Percent Effect [1]: -1.18%
Percent Effect [2]: -4.33%

O=C(CN(Cc1ccccc1)CC1CCOCC1)NC(=O)NC1CC1
Percent Effect [1]: 0.182%
Percent Effect [2]: -31.8%

O=C(NCCn1ccc(-c2ccccn2)n1)C1CC1
Percent Effect [1]: 2.14%
Percent Effect [2]: -6.67%

Cc1ccccc1S(=O)(=O)NC(=O)CSc1ccc2c(c1)OCCO2
Percent Effect [1]: -0.334%
Percent Effect [2]: -0.0455%

CCC(=O)N1CCCC(c2cc(Nc3ncccn3)nc(C)n2)C1 (centres undefined)
Percent Effect [1]: 1.35%
Percent Effect [2]: 12.4%

CCN(Cc1ccco1)C(=O)Nc1cc(C(F)(F)F)c[nH]c1=O
Percent Effect [1]: 3.71%
Percent Effect [2]: 34.2%

CCn1cc(NC(=O)NCC(O)COc2cccc(F)c2)cn1 (centres undefined)
Percent Effect [1]: 1.57%
Percent Effect [2]: 20.1%

Cc1ccc(C(=O)N2CCN(CC(O)c3ccc(F)cc3)CC2)s1 (centres undefined)
Percent Effect [1]: 0.567%
Percent Effect [2]: 32.2%

Cc1ccc(-c2ncc(C(=O)NCCS(N)(=O)=O)s2)c(C)c1
Percent Effect [1]: 1.7%
Percent Effect [2]: 18.5%

CS(=O)(=O)Cc1cccc(C(=O)NCC2Cc3ccccc3O2)c1 (centres undefined)
Percent Effect [1]: 8.39%
Percent Effect [2]: -0.655%

CCN(Cc1ccco1)C(=O)NCc1nnc2n1CCC2
Percent Effect [1]: 0.859%
Percent Effect [2]: -4.02%

CNC(=O)c1cc2c(nc1N(C)C)CCN(S(=O)(=O)C1CC1)CC2
Percent Effect [1]: 0.364%
Percent Effect [2]: -4.82%

Cc1ccc(C(=O)NS(=O)(=O)c2cc(Cl)ccc2Cl)c(=O)[nH]1
Percent Effect [1]: 0%
Percent Effect [2]: -9.88%

Cc1cnn(CCC(=O)N2CCCC(c3cc(C(N)=O)[nH]n3)C2)c1 (centres undefined)
Percent Effect [1]: -2.86%
Percent Effect [2]: -13.8%

CCN(C)c1ncnc2c1CCN(Cc1ccc(OC)cc1)CC2
Percent Effect [1]: 7%
Percent Effect [2]: 4.46%

Cc1nc(-c2ccco2)ccc1C(=O)N1CCCC1Cn1cccn1 (centres undefined)
Percent Effect [1]: 0.0146%
Percent Effect [2]: 15.5%

Cc1cc(CN2CCN(C(=O)c3sccc3C(C)C)CC2)no1
Percent Effect [1]: 0.346%
Percent Effect [2]: 7.17%

Cc1nc(CN2C[C@@H]3CN(C(=O)c4cnccn4)C[C@@H]3C2)cs1
Percent Effect [1]: -0.661%
Percent Effect [2]: 1.79%

CN(CCC(F)(F)F)C(=O)[C@H]1CSCN1C(=O)OC(C)(C)C
Percent Effect [1]: -5.95%
Percent Effect [2]: -17.7%

CS(=O)(=O)NCc1cc2n(n1)CCCN(Cc1cccc(C#N)c1)C2
Percent Effect [1]: 0.342%
Percent Effect [2]: 18.6%

c1ncn(CC2CCCCN2Cc2csc(C3CCCC3)n2)n1 (centres undefined)
Percent Effect [1]: -7.74%
Percent Effect [2]: -35.6%

COc1cc(C(=O)N(Cc2cnn(C)c2)C(C)C)ccc1OCC(N)=O
Percent Effect [1]: 0.225%
Percent Effect [2]: 33%

CCOCC1CN(Cc2ccoc2)Cc2ncn(CC3CC3)c21 (centres undefined)
Percent Effect [1]: 0.605%
Percent Effect [2]: -8.58%

Cc1cnn(CC2CCCN2Cc2cc(=O)n3cccc(C)c3n2)c1 (centres undefined)
Percent Effect [1]: 3.68%
Percent Effect [2]: 8%

Cc1nc(COC[C@@H]2CCC[C@@]23CNCCO3)cs1
Percent Effect [1]: 19.4%
Percent Effect [2]: -7.74%

C=Cn1ncc(CN2C[C@@H]3CCCN3C[C@H]2CCSC)c1C
Percent Effect [1]: 1.89%
Percent Effect [2]: -18.3%
